Reference: PubChem BioAssay AID1159580 (chemical genetic matrix, 2015)
The campaign covered roughly 5,500 compounds. About 2,000 (36%) were called active. Not shown: some 18% with an inconclusive outcome. Cut-off read from the data, not from the text of the source: active = normalized growth mostly below about 0.91 (no sharp cut-off); inconclusive = no clear call, values can overlap the other calls; inactive = mostly above about 0.92. Some of the results follow.

Assay: chemical genetic growth profiling, strain panel (AID 1159580);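 note: tested at 20 µM; growth read once vehicle control cultures reached saturation at 30 °C; 1 = growth at the plate median or of vehicle wells; lower values mean less growth of the strain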
Conditions: growth OD
[1] = S. cerevisiae deletion strains, locus YHR030C, strain SLT2, active compounds read low
[2] = S. cerevisiae deletion strains, locus YMR263W, strain SAP30, active compounds read low
[3] = S. cerevisiae deletion strains, locus YPL241C, strain CIN2, active compounds read low

Measured: normalized growth

CN(C)CCc1c[nH]c2ccc(Cn3cncn3)cc12
inactive: [1] 0.92 | S. cerevisiae deletion strains, locus YHR079C, strain IRE1, active compounds read low 0.928 | S. cerevisiae deletion strains, locus YJL095W, strain BCK1, active compounds read low 0.961 | S. cerevisiae deletion strains, locus YJR066W, strain TOR1, active compounds read low 0.914 | S. cerevisiae deletion strains, locus YLR113W, strain HOG1, active compounds read low 0.918 | S. cerevisiae deletion strains, locus YNL183C, strain NPR1, active compounds read low 0.926 | S. cerevisiae deletion strains, locus YOR231W, strain MKK1, active compounds read low 0.928 | S. cerevisiae deletion strains, locus YPL256C, strain CLN2, active compounds read low 0.936

CC(N)=NCCC[C@H](N)C(=O)O
inactive: S. cerevisiae deletion strains, locus YAL040C, strain CLN3, active compounds read low 1 | S. cerevisiae deletion strains, locus YCL061C, strain MRC1 (second series), active compounds read low 1.01 | S. cerevisiae deletion strains, locus YDR363W, strain ESC2, active compounds read low 1.01 | S. cerevisiae deletion strains, locus YER002W, strain NOP16, active compounds read low 0.997 | [2] 1.02 | S. cerevisiae deletion strains, locus YMR307W, strain GAS1, active compounds read low 1.01 | S. cerevisiae deletion strains, locus YNL175C, strain NOP13, active compounds read low 1.01 | S. cerevisiae deletion strains, locus YNL197C, strain WHI3, active compounds read low 0.999 | S. cerevisiae deletion strains, locus YNL224C, strain SQS1, active compounds read low 1 | S. cerevisiae deletion strains, locus YOR083W, strain WHI5 (second series), active compounds read low 1.02 | [3] 1.01

Cc1cc(/C=N/NC(N)=S)c2c(C)ccc(C(C)C)cc1-2
active: S. cerevisiae deletion strains, locus YNL322C, strain KRE1, active compounds read low 1.06 [resistant]
inactive: S. cerevisiae deletion strains, locus YAL013W, strain DEP1, active compounds read low 1.02 | S. cerevisiae deletion strains, locus YBR229C, strain ROT2, active compounds read low 1.04 | S. cerevisiae deletion strains, locus YCL061C, strain MRC1, active compounds read low 1.02 | S. cerevisiae deletion strains, locus YDL101C, strain DUN1, active compounds read low 1.05 | S. cerevisiae deletion strains, locus YDL134C, strain PPH21, active compounds read low 1.01 | S. cerevisiae deletion strains, locus YDR150W, strain NUM1, active compounds read low 1 | S. cerevisiae deletion strains, locus YEL061C, strain CIN8, active compounds read low 1.01 | S. cerevisiae deletion strains, locus YGR078C, strain PAC10, active compounds read low 1.01 | [1] 1.12 | S. cerevisiae deletion strains, locus YHR087W, strain rtc3, active compounds read low 1.06 | S. cerevisiae deletion strains, locus YJR043C, strain POL32, active compounds read low 1.01 | S. cerevisiae deletion strains, locus YJR075W, strain HOC1, active compounds read low 1.02 | S. cerevisiae deletion strains, locus YLR039C, strain RIC1, active compounds read low 1.02 | S. cerevisiae deletion strains, locus YLR058C, strain SHM2 (second series), active compounds read low 1.03 | S. cerevisiae deletion strains, locus YLR085C, strain ARP6, active compounds read low 1.03 | S. cerevisiae deletion strains, locus YLR262C, strain YPT6, active compounds read low 1.02 | S. cerevisiae deletion strains, locus YML094W, strain GIM5, active compounds read low 1.07 | S. cerevisiae deletion strains, locus YMR219W, strain ESC1, active compounds read low 1.03 | [2] 0.986 | S. cerevisiae deletion strains, locus YNL153C, strain GIM3, active compounds read low 1.02 | S. cerevisiae deletion strains, locus YNL298W, strain CLA4 (second series), active compounds read low 1.05 | S. cerevisiae deletion strains, locus YNR030W, strain Alg12, active compounds read low 1.08 | S. cerevisiae deletion strains, locus YPL055C, strain LGE1, active compounds read low 1.04 | [3] 1.01 | S. cerevisiae deletion strains, locus YPR135W, strain CTF4, active compounds read low 1.17 | S. cerevisiae strains, strain wild type, active compounds read low 1.02
